Bioassay records deposited in PubChem by National Center for Advancing Translational Sciences (NCATS).
HT1080-NT tox = kills 2HG-producing HT-1080-NT fibrosarcoma cells | HT-1080-NT fibrosarcoma viability, CellTiter-Glo ATP luminescence, 48 h | Potency, µM (top dose mostly 46.1 µM), inactives show top-dose activity, negative = less viability, hits mostly cytotoxic | 1.6% of 360,000 active | AID 686970;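 note: NT is the 2HG producing partner of a matched IDH1 knockdown line; 0% = DMSO-treated cells and -100% = media-only wells without cells; nearly all actives have a fitted effect of over 55% in size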
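750 cells/well, RPMI + 5% FBS; 2 h settle, compound pin-transfer, 48 h at 37 degrees C. CellTiter-Glo 10 min RT, luminescence. Normalized to DMSO and media-only wells.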
MCF10A rereplic = induces DNA re-replication in MCF 10a normal breast cells; Potency, µM (doses to about 46.1 µM), without a hit: at the highest dose activity, positive = re-replication, actives largely listed as activators; 2.9% of 350,000 active; MCF 10A DNA re-replication, Hoechst nuclear intensity, 48 h; AID 624296; note: % of control where 0% means no effect; nearly all actives have a fitted effect of over 50% in size
KB-3-1 tox = KB-3-1 parental cell cytotoxicity; KB-3-1 viability, CellTiter-Glo ATP luminescence, 72 h; Potency, µM (titrated, usually from 46.1 µM), actives largely listed as cytotoxic; 1.4% of 400,000 active; note: % is set by controls: 0 for no effect and ±100 for the full control effect; nearly all actives have a fitted effect of over 60% in size
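Here the drug-naive KB-3-1 line serves as comparator for MDR sub-line selectivity; cells received compound titrations, 72 h at 37 °C, then CellTiter-Glo readout.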
KB-V1 MDR tox = kills drug-selected multidrug resistant KB-V1 cells | KB-V1 MDR cells viability, CellTiter-Glo, 72 h | Potency, µM (series often up to 46.1 µM), actives largely listed as cytotoxic | 3.4% of 400,000 active; note: % is set by controls: 0 for no effect and ±100 for the full control effect; nearly all actives have a fitted effect of over 60% in size
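Readout: CellTiter-Glo luminescence, 10 min after addition. Cells: KB-V1 MDR subline, 72 h at 37 degrees C with compound. Analysis: corrected, normalized data fitted to concentration-effect curves.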
SW480 rereplic = induces DNA re-replication in SW480 colon adenocarcinoma cells; SW480 DNA re-replication, Hoechst DNA content imaging, 48 h; Potency, µM (top dose mostly 46.1 µM), for the others: at the top dose re-replication activation, actives largely listed as activators; 1.8% of 340,000 active; AID 624297; note: % of control where 0% means no effect; nearly all actives have a fitted effect of over 55% in size
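SW480 cells exposed to compounds for 48 hr at 37 C, 5% CO2, then Hoechst-stained 40 min. Nuclear DNA content imaged by fluorescence scanning (405 nm excitation, 500-530 nm emission); re-replication scored as increased high-intensity nuclei.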
HT1080 IDH1KD tx = kills HT-1080 cells with IDH1 knockdown; HT-1080 IDH1 knockdown viability, ATP luminescence, 48 h; Potency, µM (doses to about 46.1 µM), without a hit: at the highest dose activity, negative = toxicity, actives largely listed as cytotoxic; AID 686971; 2% of 360,000 active;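 note: 0% = DMSO wells and -100% = cell-free medium wells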
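CellTiter-Glo luminescence after 48 h compound exposure at 37 degrees C of IDH1-knockdown HT-1080 cells in 5% FBS RPMI. %Activity scaled between DMSO wells and cell-free media wells, with curves fitted and assigned curve classes.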
Starred values were filed as active, the others as inactive; i = inactive; u = inconclusive; x = no result given. Rows were chosen to be rich in hits. Some 7.9% of all compounds tested hit in one or more screens of this group. Calls come from the whole dose curve; as a rule, active = well fitted curve in the direction sought with a large enough effect; inconclusive = small, poorly fitted or top-dose-only effect, or another doubt; inactive = no such curve, though single readings can be large; an effect the other way counts as inactive or inconclusive. Potency is the fitted concentration of half-maximal effect.

SMILES	HT1080-NT tox	MCF10A rereplic	KB-3-1 tox	KB-V1 MDR tox	SW480 rereplic	HT1080 IDH1KD tx
COc1ccc(/C=N/n2cnc3scc(-c4cccs4)c3c2=O)cc1OC	8%	3%	i	i	0%	20%
CN(C)CC(=O)N1c2ccccc2CCc2ccc(NC(=O)c3ccc(N)cc3)cc21	-5%	-3%	i	i	-3%	3%
CCOC(=O)C1=C(C)NC2=C(C(=O)C(C(=O)OCC)C(c3ccco3)C2)C1c1ccccc1C (stereo not given)	x	x	i	i	x	x
CCc1nn(C(C)C(=O)N2CCN(c3ccc(OC)cc3)CC2)c(=O)c2cc3occc3n12 (stereo not given)	-26%	u	9.2µM*	i	u	u
Cc1nn(-c2ccc3ccccc3c2)c(=O)c2ccccc12	-4%	24%	i	i	11%	-18%
COc1ccc(C(C)=O)cc1Cn1c(C)c(C(=O)NCc2cccc(C(F)(F)F)c2)sc1=O	-19%	x	u	18µM*	x	u
COc1ccc(-c2cc(C(F)(F)F)n3nc(C(=O)Nc4c(C)n(C)n(-c5ccccc5)c4=O)cc3n2)cc1	18%	18µM*	u	i	20%	11%
CC(=O)Nc1cc(-c2cccc(C(=O)NCCN(C)C)c2)cn2c(-c3ccc(F)c(Cl)c3)cnc12	16µM*	x	i	i	x	21µM*
COc1ccc(CCNC(=O)CCc2c(C)nc3c4c(C)cc(C)nc4nn3c2C)cc1OC	x	x	i	i	x	x
C=C(C)c1cccc(C(C)(C)NC(=O)Nc2ccccc2OCC)c1	-8%	u	i	i	0%	-16%
COc1ccc(OC)c(-c2noc(N3CCN(c4ccc(Cl)cc4)CC3)n2)c1	x	x	i	i	x	x
COc1ccc(S(=O)(=O)N2CCc3ccccc32)cc1C(=O)N1CCN(C=O)CC1	-7%	-1%	i	i	-22%	-6%
CCCCNc1c2c(nc3c(-c4ccccc4)c(C)nn13)CCC2	7%	21%	i	23µM*	-15%	-5%
O=C(NC1CCCCC1)C1c2ccccc2OCC(=O)N1Cc1ccccc1 (stereo not given)	17%	x	i	i	x	7%
COc1cccc(-c2nn(C)c3sc(C(=O)NCCCN(C)Cc4ccccc4)cc23)c1	18µM*	u	u	i	16µM*	18µM*
O=C(/C=C/c1ccccc1)CC(O)(c1ccccc1)C(F)(F)F (stereo not given)	13µM*	0%	i	23µM*	u	10µM*
CC(=O)Nc1cc(-c2ccc(CO)cc2)cn2c(-c3ccc(F)c(Cl)c3)cnc12	33µM*	x	i	i	x	u
COC(=O)C(C(=O)OC)C(CC(=O)c1ccc(Br)cc1)c1ccccc1 (stereo not given)	0%	-2%	i	i	1%	-13%
COc1cc(OC)nc(C(NC(=O)C2CCN(Cc3c[nH]c4ccccc34)CC2)c2ccc(Cl)cc2)n1 (stereo not given)	5.8µM*	x	u	u	x	-22%
COC(=O)c1ccc(Cn2c(SCc3ccccc3F)nc3ccncc32)cc1	x	x	i	i	x	x
CCOc1ccc2nc(/N=C/c3c(C)[nH]n(-c4ccccc4)c3=O)sc2c1	0%	-29%	u	u	2.9µM*	-1%
CNC(=O)CN1C(=O)c2cccc3cccc1c23	3%	-1%	i	i	-3%	9%
CN(C)S(=O)(=O)c1ccc2[nH]cc(/C=C/c3nc4ccccc4c(=O)n3-c3ccccc3)c2c1	u	u	i	u	3.3µM*	u
O=C(O)c1ccc2oc(=O)c(S(=O)(=O)c3ccc(F)cc3)cc2c1	-9%	6%	i	i	9%	-11%
CCOc1ccccc1NC(=O)CN1c2ccccc2S(=O)(=O)c2ccccc21	x	x	i	i	x	x
SMILES	HT1080-NT tox	MCF10A rereplic	KB-3-1 tox	KB-V1 MDR tox	SW480 rereplic	HT1080 IDH1KD tx
COCc1cc(CN2CCN(C)CC2)c(O)c2ncccc12	u	u	u	3.7µM*	u	u
Cc1ccc(Sc2nc(C)c([N+](=O)[O-])c(C)c2C#N)cc1	-2%	u	i	i	-37%	-11%
CCc1ccc(-c2cc3c(=O)n(CC(=O)NCCN4CCCCC4C)nc(C)n3n2)cc1 (stereo not given)	-4%	u	u	i	18µM*	-1%
c1ccc2c(Nc3nc(-c4ccncc4)nc4ccccc34)cccc2c1	u	23µM*	i	i	29µM*	u
O=C(O)C1=C[C@@H](c2ccc(C(F)(F)F)cc2)C[C@@H](OCc2ccc(CO)cc2)O1	16%	11%	i	18µM*	-2%	15%
Cc1ccc(Nc2nc(N)nc(CCl)n2)c(C)c1	5.8µM*	u	u	u	21%	u
Cc1nn(-c2nc3ccccc3[nH]2)c(N)c1-c1ccc(Cl)cc1	-11%	u	u	18µM*	u	-25%
Cc1ccc(CNC(=O)C2CCCN2C(=O)Nc2ccccc2)cc1 (stereo not given)	-4%	0.65µM*	i	i	-1%	2%
O=C(CSc1nccc(=O)[nH]1)Nc1cc(C(F)(F)F)ccc1N1CCOCC1	-3%	-2%	i	i	-2%	-1%
Cc1ccc(Cl)cc1-n1nnc(-c2nsc(NC(=O)c3ccccc3Cl)n2)c1C	x	x	i	i	x	x
O=C(Nc1ccc(N2CCOCC2)cc1)c1cc2c(s1)CCCCC2	-3%	16%	u	i	u	7.3µM*
C=Cc1ccc(Cn2c(C(=O)O)c(CNCc3ccc(F)cc3)c3ccc(C)cc32)cc1	x	x	7.3µM*	i	x	x
C#CCn1c(=NC(=O)c2ccc(S(=O)(=O)N3CCc4ccccc4C3)cc2)sc2cc(S(N)(=O)=O)ccc21	5.2µM*	4.1µM*	u	u	u	8.2µM*
Cc1cnc(NC(=O)c2cc3c(s2)CCCC3)s1	-16%	u	21µM*	i	0%	-17%
O=C(CSc1ccc2nc(-c3ccccc3)cn2n1)Nc1ccccc1	x	x	i	i	x	x
CCCn1nnc(NC(=O)c2ccccc2Br)n1	1%	18µM*	i	i	5.2µM*	4%
CCN(CC)S(=O)(=O)c1cccc(NC(=O)C(=O)c2c(-c3ccccc3)cc3ccccn23)c1	0%	7%	i	3.3µM*	2%	-1%
O=c1c(-c2cc(-c3ccccc3)nc3c2COc2ccccc2-3)coc2ccc(Cl)cc12	x	x	i	i	x	x
CC1=C(C(N)=O)C(c2cccc(F)c2)n2nc(SCc3ccccc3)nc2N1 (stereo not given)	x	x	i	i	x	x
CC1CCN(CCOCCOc2ccc(Cl)cc2Br)CC1	u	u	i	u	-7%	u
Cc1csc(NC(=O)c2cc3c(s2)CCCC3)n1	-22%	-8%	i	i	10%	-26%
C=CCC[C@@H](Cc1ccc(F)cc1)C(=O)OC[C@@H](Cc1c[nH]c2ccccc12)NC(=O)[C@H](CC=C)CC(=O)N[C@H](CO)Cc1ccccc1	21µM*	16µM*	u	i	-3%	u
CCn1c2ccccc2c2cc(NC(=O)c3cc(C)on3)ccc21	u	15%	i	u	u	23µM*
